The list is not random: actives were taken first. Their share in the collection is about 7.3%.
VACV Venus inh = vaccinia inhibition (Venus reporter); Vaccinia virus Venus reporter expression, fluorescence; Potency, µM (highest dose often 36.5 µM), for inactives: top-dose activity change, negative = inhibition, hits mostly inhibitors; 0.46% of 330,000 active; calls by dose curve; tested in A549 cells; note: potency is the fitted concentration of half-maximal effect; nearly all actives have a fitted effect of over 30% in size
FMDV inh = blocks foot and mouth disease virus. FMDV antiviral cell-based qHTS. Potency, µM (doses to about 57.9 µM), inactives show at the highest dose activity change, negative = inhibition, actives largely listed as inhibitors. 1.2% of 410,000 active. AID 1159524; calls by dose curve; tested in HEK293T cells; note: read-out not given here; potency is the fitted concentration of half-maximal effect; nearly all actives have a fitted effect of over 45% in size
HCV inhibitor = inhibitors of hepatitis C virus infection. AID 651820. Huh7.5.1 HCVcc-Cre infection, luciferase reporter, 44 h. Potency, µM (doses to about 41.8 µM), inactives show at the top dose activity change, negative = inhibition, most hits filed as inhibitors. 3.4% of 340,000 active; active = well fitted inhibition curve with a large enough effect; inconclusive = small, poorly fitted or top-dose-only effect, or another doubt; inactive = no such curve, though single readings can be large or run the other way; note: potency is the fitted concentration of half-maximal effect
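Reporter virus HCVcc-Cre (~0.5 moi) infects cells exposed to compound; seeding density 1,000 cells/well with 4 h settling beforehand. Luminescence, 15 sec read, taken 44 h post-infection following a 15 min RT substrate incubation.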
HCMV antiviral = inhibitors of human cytomegalovirus; HFF cells, HCMV-luciferase reporter, 72 h; stronger effect = lower value; activity change, negative = inhibition, % at 57.5 µM; 4.5% of 410,000 active; AID 1259415; in the data active = activity change below about -60%; inconclusive = no clear call, values can overlap the other calls; inactive = above about -39%
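Luciferase read-out from HCMV-luciferase-infected HFFs (MOI 1 PFU/cell) 72 h post infection at 37C; compounds added after 16 h cell attachment; activity normalized between buffer-only basal and Salinomycin (10uM) inhibitor controls.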
VACV mCherry inh = vaccinia inhibition (mCherry reporter) | Vaccinia virus mCherry reporter infection, fluorescence | Potency, µM (doses to about 36.5 µM), for the others: top-dose activity change, negative = inhibition, actives largely listed as inhibitors | 0.63% of 310,000 active | AID 720579; calls by dose curve; tested in A549 cells; note: potency is the fitted concentration of half-maximal effect; nearly all actives have a fitted effect of over 35% in size
Active calls of the source: *. % is set by controls: 0 for no effect and ±100 for the full control effect.

Results for COc1ccc(-c2onc(C)c2-c2ccc(C(=O)OC(C)C)o2)c(O)c1 ?
VACV Venus inh: inconclusive; FMDV inh: -25%; HCV inhibitor: 6.3µM*; HCMV antiviral: -8; VACV mCherry inh: inconclusive

How did C=CCn1c(COc2ccccc2F)nnc1SCC(=O)Nc1cc2oc3ccccc3c2cc1OC do in these assays?
VACV Venus inh: inconclusive; FMDV inh: -14%; HCV inhibitor: 7.1µM*; HCMV antiviral: -15

Results for COc1ccc(-c2c[n+]3c4n2CCCCC4=C(c2ccc(Br)cc2)C3)cc1 ?
VACV Venus inh: -6%; FMDV inh: -7%; HCV inhibitor: inconclusive; HCMV antiviral: -100*; VACV mCherry inh: inactive

Results for CN1CCN(S(=O)(=O)c2ccc(NC(=O)C(C)(C)C)cc2)CC1 ?
FMDV inh: 8%; HCV inhibitor: 7%; HCMV antiviral: -108*

How did Cc1ccc(S(=O)(=O)N2C[C@@H]3CCCC[C@@H]3[C@@H](C)[C@H]2c2cn(Cc3ccccc3)c3ccccc23)cc1 do in these assays?
VACV Venus inh: inconclusive; FMDV inh: 0%; HCV inhibitor: inconclusive; HCMV antiviral: -97*; VACV mCherry inh: -25%

How did Cc1cc(O)c(C(c2ccc(F)cc2)N2CCN(c3ccccc3)CC2)c(=O)n1Cc1ccco1 (centres undefined) do in these assays?
VACV Venus inh: -12%; FMDV inh: 0%; HCMV antiviral: 22; VACV mCherry inh: -11%

How did O=c1c2ccccc2nc(/C=C\c2ccccc2F)n1-c1ccc(O)cc1 do in these assays?
VACV Venus inh: -15%; FMDV inh: -8%; HCMV antiviral: -30; VACV mCherry inh: inactive

Results for O=C1NCCN1C(=O)N1CCC[C@@H]1c1noc2cc3ccccc3cc12 ?
HCMV antiviral: 3

How did CCC(=O)N(CCCN(C)C)c1nc(-c2cc(OC)ccc2OC)cs1 do in these assays?
FMDV inh: -3%; HCV inhibitor: 5.6µM*; HCMV antiviral: -8

Results for COc1ccccc1-c1cc(C(F)(F)F)nc(S(=O)(=O)CCCC(=O)Nc2cc(OC)c(OC)c(OC)c2)n1 ?
VACV Venus inh: -16%; FMDV inh: 19%; HCMV antiviral: -2; VACV mCherry inh: -3%

Results for Cc1cc(Nc2ccccc2Cl)n2nc(-c3ccco3)nc2n1 ?
VACV Venus inh: -13%; FMDV inh: -23%; HCMV antiviral: -72*; VACV mCherry inh: -12%

What do the screens show for `CCCn1c(N)c(N(CCOC)C(=O)CSc2cc(C)c3ccccc3n2)c(=O)[nH]c1=O`?
VACV Venus inh: 12%; FMDV inh: 9%; HCV inhibitor: -9%; HCMV antiviral: 10; VACV mCherry inh: -15%

How did Fc1ccc(C2c3cccn3CCN2C(=S)Nc2cccc(Br)c2)cc1 (centres undefined) do in these assays?
VACV Venus inh: -19%; FMDV inh: inconclusive; HCV inhibitor: 10µM*; HCMV antiviral: -26; VACV mCherry inh: inconclusive

What do the screens show for `COc1ccc(C(=O)NC(C)c2cccnc2)cc1S(=O)(=O)N(C)Cc1ccccc1` (centres undefined)?
FMDV inh: 23%; HCV inhibitor: inconclusive; HCMV antiviral: -35

Compound activity: PubChem BioAssay, National Center for Advancing Translational Sciences (NCATS)
